Experimental data from PubChem BioAssay AID2113 (National Center for Advancing Translational Sciences (NCATS), 2009).
Inconclusive results are not listed. Active and inactive are the calls of the source. The call rests on the fitted dose curve; in most records, active means well fitted curve in either direction with a large enough effect; inconclusive means small, poorly fitted or top-dose-only effect; inactive means no such curve, though single readings can be large or run the other way. Residues, ends and D or L forms follow the SMILES beside them.

The compounds below were run against Lysosomal alpha-glucosidase (Homo sapiens) (UniProt P10253) (assay: Confirmation of Inhibitors and Activators of Human alpha-Glucosidase From Spleen Homogenate). Settings: alpha-glucosidase enzyme activity; series mostly up to 60.5 µM; activity change, both directions: at the top concentration.
Method in brief: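 Compounds titrated against spleen-homogenate alpha-glucosidase, pH 5.0, 1 mM 4-MU-glucoside substrate, 37 C for 40 min. Fluorescence after pH 10 stop, normalised to no-enzyme and enzyme controls; Hill-equation AC50.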
Potency means the concentration at half of the fitted maximal effect.
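Wherever Potency is given: fluorescence of 4-methylumbelliferone released from a fluorogenic glucopyranoside substrate at pH 5.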
Wherever activity change, both directions is given: 0% is about no effect.

Activity change, both directions, inactive:
O=c1oc2ccc(Cl)cc2cc1-c1nc2c(s1)CCc1ccccc1-2 -1.76%
Nc1cc(=O)[nH]c(=S)n1-c1cccc(C(F)(F)F)c1 -2.3% [at 31.5 µM]
O=C(O)C[C@@H]1C(=O)O[C@@H]2C(COC(=O)c3cc(O)c(O)c(O)c3)O[C@@H](OC(=O)c3cc(O)c(O)c(O)c3)[C@@H](OC(=O)c3cc(O)c(O)c4c3[C@H]1[C@H](O)C(=O)O4)[C@H]2OC(=O)c1cc(O)c(O)c(O)c1 (stereo partly specified) 15.7% [at 31.5 µM]
COC(=O)c1cccc(S(=O)(=O)N2CCOCC2)c1 -0.712%
Cc1cccn2c(=O)c3cc(C#N)c(=NC(=O)c4cccs4)n(CCCOC(C)C)c3nc12 4.63% [at 31.5 µM]
CC(C)Cn1c(SCC(=O)N2CCN(S(=O)(=O)c3ccccc3)CC2)nc2ccccc21 -15.3%
COc1cccc2ccc(/C=C/c3ccc4c(c3)OCO4)nc12 2.75%
CCCN1CNc2c(c(=O)[nH]c(=S)n2CCc2c(C)cccc2C)C1 9.53%
Cc1[nH]nc2c1C(c1ccc(OC(=O)c3ccco3)cc1)C(C#N)=C(N)O2 (stereo unspecified) 1.59%
O=c1oc2ccc3ccccc3c2cc1-c1nc(CCCBr)cs1 -0.41%
O=C(COC(=O)c1ccccc1Br)NCCc1ccc(F)cc1 1.18% [at 31.5 µM]
CNC(=S)/N=C(\Nc1ccc(C)cc1)c1ccccc1 3.12% [at 31.5 µM]
COc1ccc(/C=C/c2nnc(NC(=O)COc3ccc(Cl)cc3)s2)cc1 -1.2%
COc1cc(=O)[nH]c(=O)n1C(=O)Cc1ccccc1 2.38% [at 31.5 µM]
Clc1cc2c(cc1/C=C/c1ccc3ccccc3n1)OCO2 5.58%
O=C1CC(N2CCN(c3cccc(C(F)(F)F)c3)CC2)C(=O)N1c1ccc(F)cc1 (stereo unspecified) 0.41% [at 31.5 µM]
Cc1[nH]n(C(N)=S)c(=O)c1N=Nc1ccc2ccccc2c1 1.19%
OCC(CO)NC1C[C@](O)(CO)[C@@H](O)[C@H](O)[C@H]1O (stereo partly specified) -99.6% [at 286 µM]
N#Cc1ccc(S(=O)(=O)N2CCOCC2)cc1 -2.24%
CC(=O)c1ccc(N2CCN(C(=O)c3ccc4c(c3)CC(=O)N4)CC2)cc1 -2.08%
CCCN1CNc2c(c(=O)[nH]c(=S)n2CCc2ccccc2)C1 9.04% [at 31.5 µM]
O=C(c1cc2c(ccc3ccccc32)oc1=O)N1CCN(CCO)CC1 11.3% [at 31.5 µM]
CCOC(=O)c1ccc(NC(=O)c2ccccc2)cc1 1.14% [at 31.5 µM]
Nc1cccc(S(=O)(=O)N2CCOCC2)c1 3.24%
COCCn1c(=NC(=O)c2ccc3c(c2)OCO3)c(C#N)cc2c(=O)n3cccc(C)c3nc21 3.39% [at 31.5 µM]
O=S(=O)(c1ccc(Cl)cc1)N1CCOCC1 3.29%
CC1=CC(=C2C=CC(=O)C=C2)C=C(C)N1C -1.03% [at 31.5 µM]
Cc1sc(-c2cc3cc(Br)ccc3oc2=O)nc1-c1ccccc1 12.3%
CCCC[C@H](NC(=O)[C@@H]1CCCN1C(=O)[C@H]1CCCN1C(=O)[C@H](Cc1ccccc1)NC(=O)[C@@H](Cc1c[nH]c2ccccc12)NC(=O)[C@H](C)NC(=O)[C@H](CCCN=C(N)N)NC(=O)OC(C)(C)C)C(N)=O (HELM PEPTIDE1{[CC(C)(C)OC(=O)[*:2]].R.A.[dW].F.[dP].P.[Nle].[am]}$$$$V2.0) 4%
CCCN1CNc2c(c(=O)[nH]c(=S)n2CCC(C)C)C1 -14.7%

Potency, active:
CCCN1CNc2c(c(=O)[nH]c(=S)n2CCc2cc(Cl)cc(Cl)c2)C1 7.94 µM
CCCN1CNc2c(c(=O)[nH]c(=S)n2CCc2cc(C)ccc2C)C1 8.91 µM
Cc1cccn2c(=O)c(/C=C(\C#N)C(=O)NC3CCS(=O)(=O)C3)c(N3CCC(C)CC3)nc12 (stereo unspecified) 11.2 µM
CCCN1CNc2c(c(=O)[nH]c(=S)n2CCc2ccc(OCC)c(OCC)c2)C1 25.1 µM
COc1ccc2nc(-c3ccc(N(C)C)cc3)sc2c1 7.08 µM
CC(=O)N1CCN(S(=O)(=O)c2ccc3c(c2)CC(=O)N3)CC1 29.8 µM [inhibitor]
